Source: PubChem BioAssay
A selection: hits, their analogues and other compounds. The true share with any hit is near 11%.
AmpC no deterg – inhibitors of E. coli AmpC beta-lactamase without detergent | 0.52% of 330,000 active | AID 485341 | AmpC nitrocefin hydrolysis, absorbance 480 nm, 0.0001% Triton | Potency, µM (highest dose often 57.1 µM), inactives show top-dose activity change, negative = inhibition, actives largely listed as inhibitors;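 also: plate controls were no compound for no effect and no enzyme for full effect; nearly all actives have a fitted effect of over 20% in size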
Target sequence (P00811 whole entry, looked up): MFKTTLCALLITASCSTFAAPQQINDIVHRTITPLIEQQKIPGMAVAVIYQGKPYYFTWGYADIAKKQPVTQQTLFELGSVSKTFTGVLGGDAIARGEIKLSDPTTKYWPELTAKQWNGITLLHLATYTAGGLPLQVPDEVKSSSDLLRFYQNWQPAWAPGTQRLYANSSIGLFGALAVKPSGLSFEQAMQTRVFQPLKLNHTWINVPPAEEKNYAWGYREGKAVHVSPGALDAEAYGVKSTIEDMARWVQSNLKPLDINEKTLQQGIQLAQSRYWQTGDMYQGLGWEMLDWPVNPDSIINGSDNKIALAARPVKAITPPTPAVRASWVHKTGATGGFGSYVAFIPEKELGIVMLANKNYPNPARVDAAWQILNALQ
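AmpC (5.3 nM in the dispensed reagent) in 20 mM phosphate pH 7.0 with 0.01% (detergent screen) or 0.0001% Triton X-100 was preincubated with compounds for 15 min at room temperature. Nitrocefin was then added from an 800 uM solution, and hydrolysis was followed at 480 nm.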
AmpC detergent – inhibitors of E. coli AmpC beta-lactamase with detergent. P00811. AmpC hydrolysis of nitrocefin, absorbance 480 nm, 0.01% Triton. Potency, µM (titrated, usually from 114 µM), inactives show at the highest dose activity change, negative = inhibition, usual class: inhibitors. 0.041% of 370,000 active. AID 485294;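 also: 0% = no-compound wells and -100% = no-enzyme wells; nearly all actives have a fitted effect of over 25% in size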
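20 mM phosphate pH 7.0 + 0.01% (detergent screen) or 0.0001% Triton X-100; 5.3 nM AmpC reagent; cpd preinc 15 min RT; nitrocefin (800 uM stock) to start; A480 q20 s × 4 min; Activity was normalised to no-enzyme and no-compound control wells.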
Pf growth 48h – inhibits P. falciparum growth in the first generation, 48 h; Potency, µM (highest dose often 28.7 µM), without a hit: at the top dose activity change, negative = inhibition, actives largely listed as inhibitors; 5.9% of 310,000 active; AID 504832; P. falciparum luciferase growth in erythrocytes, 48 h
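In quantitative HTS format, infected erythrocytes bearing luciferase-reporter parasites were treated for a single generation at 37 C. Luminescence after adding detection reagent served as the growth measure.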
HCV inhibitor – inhibitors of hepatitis C virus infection; 3.4% of 340,000 active; Huh7.5.1 HCVcc-Cre infection, luciferase reporter, 44 h; Potency, µM (titrated, usually from 41.8 µM), inactives show at the top dose activity change, negative = inhibition, usual class: inhibitors; AID 651820
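HCVcc-Cre virus at an moi near 0.5 was added right after compound to cells cultured 4 h from seeding (1,000 cells/well). Luciferase activity was determined 44 h later, 15 min after substrate addition at RT.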
Pf growth 96h – P. falciparum growth inhibition at 96 hours; P. falciparum luciferase reporter growth, 96 h; Potency, µM (doses to about 28.7 µM), for inactives: at the top dose activity change, negative = inhibition, hits mostly inhibitors; 6.9% of 320,000 active
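Two parasite generations (96 h, 37 C, 5% CO2) of compound exposure in infected erythrocytes (0.05% parasitemia, 2% hematocrit). Luciferase-reporter P. falciparum; decreased luminescence indicates inhibited growth, aimed at apicoplast-acting delayed death.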
AMA1 RON2 block – inhibitors of Plasmodium falciparum AMA1-RON2 interaction | 0.2% of 360,000 active | AID 720542 | Potency, µM (titrated, usually from 58.2 µM), inactives show at the top dose activity change, negative = inhibition, hits mostly inhibitors | AlphaScreen AMA1-biotinylated RON2 peptide binding;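 also: 0% = vehicle wells and -100% = peptide control; nearly all actives have a fitted effect of over 45% in size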
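AMA1 (3D7) with his tag at 25 nM final met compounds first, then biotinylated RON2 peptide at 25 nM; detection used donor plus acceptor beads, 10 µg/mL apiece, read by AlphaScreen after 30 min at room temperature.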
Starred values were filed as active, the others as inactive; ? = inconclusive; nt = not tested or not shown; [ ] = dose if it differs, or a comment. Calls follow the shape of the dose curve; as a rule, active = well fitted curve in the direction sought with a large enough effect; inconclusive = small, poorly fitted or top-dose-only effect, or another doubt; inactive = no such curve, though single readings can be large; an effect the other way counts as inactive or inconclusive. Unless noted, % is scaled to controls: 0 for no effect and ±100 for the full control effect; potency is read from the fitted curve at half-maximal effect.

SMILES | AmpC no deterg | AmpC detergent | Pf growth 48h | HCV inhibitor | Pf growth 96h | AMA1 RON2 block
CCOC(=O)c1c(C)c(-c2ccccc2)n(CC(=O)NCCc2cccc(C)c2)c1C | nt | -2.9% | nt | nt | nt | nt
CC1CCCCN1CCNC(=O)c1ccc2c(c1)N(Cc1cccc(Cl)c1)C(=O)c1ccccc1S2=O (stereo not drawn) | 104.8% | -2.9% | 2.94µM* | ? | 1.6% | -11.9%
COC(=O)[C@H](Cc1ccccc1)N(C)S(=O)(=O)c1cccc(S(=O)(=O)N(C)[C@@H](Cc2ccccc2)C(=O)OC)c1 | 39.2% | ? | 0.0% | -26.5% | 10.4µM* | 8.1%
COc1cc(C(CC(=O)N2CCOCC2)c2c(OC)cc(OC)c3ccc(=O)oc23)cc(OC)c1OC (stereo not drawn) | 69.6% | -7.4% | ? | ? | ? | 9.5%
COc1ccc(CC(=O)Nc2cccc(/C(C)=N/NC(=O)C3(C)CC3(Br)Br)c2)cc1 (stereo not drawn) | -39.7% | 6.6% | ? | 10µM* | ? | 5.2%
C=CC[n+]1c(-c2ccc(Cl)cc2Cl)csc1Nc1c(C)n(C)n(-c2ccccc2)c1=O | 97.2% | 0.9% | ? | 12.6µM* | ? | -29.9%
Cc1cc(C)c2nc(N(CCCN(C)C)C(=O)c3ccc4c(c3)CCCC4)sc2c1 | 104.0% | 0.0% | 7.38µM* | 7.08µM* | ? | -21.2%
Cc1cc(Nc2ccccc2F)n2nc(-c3ccccc3)nc2n1 | nt | 21.5% | nt | nt | nt | nt
COc1ccc(/C=C/C(=O)c2cc(Cl)ccc2O)c(OC)c1 | -19.5% | -5.5% | ? | -15.6% | ? | ?
CC1(C(=O)NC2CCCCC2)CCC(=O)N1Cc1cccnc1 (stereo not drawn) | -3.7% | ? | 15.3% | 8.9% | -1.3% | -0.8%
Cc1ccc(S(=O)(=O)N(Cc2cc3cc4c(cc3[nH]c2=O)OCCO4)CC2CCCO2)cc1 (stereo not drawn) | -12.1% | -8.6% | 21.9% | 4.6% | -20.3% | ?
CN(C)S(=O)(=O)c1ccc(NC(=O)CNc2cc(S(=O)(=O)N3CCCC3)ccc2OCC(F)(F)F)cc1 | -24.4% | -0.5% | ? | ? | 13.1µM* | -0.4%
CC(C)Oc1ccc(CNC(=O)C2CCN(c3nc4ccccc4nc3C(F)(F)F)CC2)cc1 | nt | -0.4% | nt | nt | nt | nt
CC1CCCCN1C(=O)c1ccc2c(c1)N(Cc1cccc(Cl)c1)C(=O)c1ccccc1S2=O (stereo not drawn) | nt | 8.8% | nt | nt | nt | nt
CCCCC(=O)Nc1c(C(=O)N2CCN(c3ccccc3)CC2)oc2ccccc12 | nt | 23.0% | nt | nt | nt | nt
Cc1cccc2sc(N(CCCN(C)C)C(=O)c3ccc(C(=O)c4ccccc4)cc3)nc12 | 178.2% | 5.4% | 6.57µM* | ? | -101.7% | ?
COc1cc(OC)c2ccc(=O)oc2c1C(CC(=O)N1CCN(c2ccccc2)CC1)c1ccc2c(c1)OCO2 (stereo not drawn) | 84.9% | -6.7% | 11.7µM* | ? | 13.1µM* | -3.5%
COc1ccc(C(=O)Nc2ccccc2C(=O)NC(Cc2ccc(O)cc2)C(=O)NNC(=O)c2ccncc2)cc1 (stereo not drawn) | -51.7% | -9.7% | 11.7µM* | -24.6% | 151.1% | 80.9%
Cc1ccccc1C(=O)O/N=C/c1c(N2CCOCC2)n(C)c2ccccc12 | -5.9% | -10.3% | 2.62µM* | 1µM* | 2.33µM* | 56.7%
COc1ccc(-c2nc(C)c(CCNC(=O)C(=O)Nc3cccc(F)c3)s2)cc1OC | nt | 2.8% | nt | nt | nt | nt
COC(=O)c1ccc(NC(=O)C(C)N2Cc3ccccc3C2=O)cc1 (stereo not drawn) | nt | 4.3% | nt | nt | nt | nt
CCC(=O)N1N=C(c2cccs2)CC1c1ccc(C)cc1 (stereo not drawn) | -8.9% | -4.1% | -15.0% | -15.1% | ? | -4.8%
COCCCNCCCCOc1ccc(Br)cc1C | 40.7% | -5.5% | -18.3% | 11.2µM* | -42.1% | -13.3%
CCSc1nc2cc(OC)c(OC)cc2c(=O)n1CC | 34.7% | -0.5% | -2.7% | 5.01µM* | 16.2% | 43.4%
Cc1ccc2c(c1C)NC(C(=O)O)C1CC=CC21 (stereo not drawn) | -46.8% | ? | ? | ? | nt | 11.9µM*
CC(C)CCNC(=O)c1c(N)n(CC2CCCO2)c2nc3ccccc3nc12 (stereo not drawn) | 181.0% | -17.9% | nt | ? | 3.0% | 25.9%
CSc1nc(Cl)c(Cc2ccc(OCC(C)C)cc2)c(N2CCOCC2)n1 | -3.7% | -2.0% | ? | 11.2µM* | ? | 0.4%
